From PubChem BioAssay
Sampled rows, rich in hits. Any-hit rate of the full collection: about 0.5%.
phage Ecoli inh: E. coli growth loss with phage present. growth absorbance. inhibition, % at 11.9 µM. actives 0.26% (n = 360,000). AID 651602; in the data active = inhibition above about 11%
AddAB inh: less growth of phage-infected E. coli with AddAB. actives 0.29% (n = 330,000). inhibition, % at 11.9 µM. E. coli expressing H. pylori AddAB, absorbance growth; in the data active = inhibition above about 12%;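 note: 0% = vehicle wells of infected cells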
E coli growth-1: inhibitors of Escherichia coli growth. OD600, 23 h; active compounds read low. OD600 absorbance (test concentration not listed). actives 0.21% (n = 330,000);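 active = OD600 absorbance below the run mean of sample wells minus 3.6 SD, in any replicate, cut at about 0.56 in these data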
Tat export inh: blocks Tat-dependent protein export in E. coli | E. coli MC4100 TorA-mCherry Tat export, fluorescence | actives 0.036% (n = 340,000) | inhibition, % at 10 µM;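 active = mean replicate inhibition at least 50% and at least half of replicates individually reaching 50%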;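 note: exported cargo escapes ClpAP degradation while cytoplasmic cargo is degraded and loses fluorescence; 0% = median of neutral control wells and 100% = median of NaSCN control wells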
E coli growth-2: bacterial growth inhibition, counter-screen for AddAB inhibitors. inhibition, % at 11.9 µM. actives 0.27% (n = 330,000). AID 449728. E. coli V3065 growth, OD600 absorbance, 18 h;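 active = inhibition above the campaign's mean inhibition across all tested compounds plus 3 SD, cut at about 9.9% in these data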;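 note: uninfected addAB+ strain grown without phage in ampicillin broth; 0% = DMSO wells and 100% = ciprofloxacin 0.95 µg/ml wells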
RecBCD conf: growth loss of phage-infected V66 E. coli, RecBCD confirmation screen; shares compounds with phage Ecoli inh; E. coli V66 + T4 2- phage, growth OD; inhibition, % at 11.9 µM; actives 45% (n = 890); AID 651982;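 active = mean inhibition over triplicates exceeding the hit threshold derived in the original primary screen, cut at about 11% in these data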
Ecoli viability: counter-screen for RecBCD inhibitors: inhibitors of bacterial viability; actives 29% (n = 890); E. coli viability, absorbance (OD) growth; inhibition, % at 11.9 µM; shares compounds with phage Ecoli inh; in the data active = inhibition above about 20%;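 note: E. coli strain V66 grown with compound alone and no phage infection; 0% = bacteria with DMSO vehicle only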
AddAB phage OD: growth loss of phage-infected AddAB E. coli, RecBCD counter-screen | inhibition, % at 11.9 µM | shares compounds with phage Ecoli inh | actives 45% (n = 890) | E. coli expressing H. pylori AddAB + T4 phage, OD growth; gene 2 mutant T4, recBCD-deleted host | AID 651984;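 active = mean inhibition above the solvent-only control wells' mean plus 3 SD, cut at about 22% in these data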;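 note: higher means less bacterial growth from phage killing when AddAB is blocked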
* hit, by the source's call; x = not tested or not shown; ! = not active in a repeat.

SMILES | phage Ecoli inh | AddAB inh | E coli growth-1 | Tat export inh | E coli growth-2 | RecBCD conf | Ecoli viability | AddAB phage OD
OC(CN1CCN(c2ccccn2)CC1)Cn1c2ccccc2c2ccccc21 (centres undefined) | 12* | 5 | 0.61 | 6 | 0 | -4 | -4 | -4
Nc1ncn(C2CC(O)C(CO)O2)c(=O)n1 (centres undefined) | x | x | 0.65 | x | x | x | x | x
O=C(Nc1ccccc1-c1nnn(CC(=O)N2CCOCC2)n1)c1ccc(F)cc1 | 11* | 2 | 0.67 | -3 | -1 | -4 | -5 | 0
COCC(=O)O[C@]1(CCN(C)CCCc2nc3ccccc3[nH]2)CCc2cc(F)ccc2C1C(C)C (some centres undefined) | x | x | 0.63 | x | x | x | x | x
Nc1nc(Cl)nc2c1ncn2[C@@H]1O[C@H](CO)[C@@H](O)[C@H]1O | 5 | -2 | x | 5 | 0 | x | x | x
O=c1c(O)c(-c2cccs2)oc2ccc(Cl)cc12 | 14* | 7 | 0.63 | -5 | 8 | 3 | 5 | 8
COc1ccc(-c2oc3ccccc3c(=O)c2OC(C)=O)cc1 | 11* | 12 | 0.6 | -2 | 12* | 7 | 9 | 13
Oc1c(Br)cc(Br)c2cccnc12 | 44* | x | x | -10 | x | 60* | 68* | 53*
O=[N+]([O-])c1ccc2nc(-c3ccc(Cl)cc3)[nH]c2c1 | 11* | 10 | 0.56 | -1 | 3 | 3 | 5 | 9
COc1cc(/C=N/NC(=O)c2ccncc2)ccc1O | 100*! | -2 | x | -9 | -3 | -2 | -1 | -1
Cc1nc(N/N=C/c2ccccn2)sc1C | 16* | 20* | x | x | 18* | 1 | 3 | 16
CC(NC(=O)Nc1cccc([N+](=O)[O-])c1)(C(F)(F)F)C(F)(F)F | 14* | 4 | 0.63 | -11 | 0 | 7 | 7 | 6
O=C(NCCc1cn2ccccc2n1)c1cc(COc2c(F)cccc2F)on1 | 12* | 10 | 0.55 | -18 | 7 | 2 | 5 | 6
COc1ccc(/C=N/N2CCOCC2)cc1O | 1 | 0 | x | 2 | -2 | x | x | x
CCOC(=O)CC1c2cc(F)ccc2S(=O)(=O)N1C1CCCC1 (centres undefined) | x | x | 0.68 | x | x | x | x | x
CCCCCCCN1CCC(=O)N(C(CO)c2ccccc2)CC1 (centres undefined) | x | x | 0.67 | x | x | x | x | x
Cc1ccccc1Cn1c(CN2CCN(C(=O)c3ccco3)CC2)nc2c1c(=O)n(C)c(=O)n2C | 97* | -2 | 0.76 | 3 | 1 | -4 | -4 | -2
CN1CCN(C(=O)/C=C/c2ccc([N+](=O)[O-])o2)CC1 | 17* | x | 0.43* | 4 | x | 12* | 13 | 82*
COc1ccc(-c2coc3cc(OC4OC(CO)C(O)C(O)C4O)c(OC)cc3c2=O)cc1 (centres undefined) | x | x | 0.67 | x | x | x | x | x
C=CCc1cccc(/C=N/NC(=O)CNc2cccc3ccccc23)c1O | 8 | 12 | x | -6 | 6 | x | x | x
CCOC(=O)C1=C(O)C(=Cc2cc(C)n(-c3ccc(F)cc3)c2C)N=C1C | x | x | 0.69 | x | x | x | x | x
CCC(CO)Oc1cc(NCc2ccc(Cl)c(Cl)c2)c2ncn(C(C)C)c2c1 (centres undefined) | x | x | 0.71 | x | x | x | x | x
O=[N+]([O-])c1cc2c(ccc3occc32)o1 | 101* | x | x | x | x | 102* | 103* | 102*
O=C1C2C3C=CC(C4CC34)C2C(=O)N1/N=C/c1ccc([N+](=O)[O-])o1 (centres undefined) | 7 | 7 | x | -4 | 3 | x | x | x
CCS(=O)(=O)NCCc1csc(-c2cccnc2)n1 | 97* | -3 | 0.7 | 0 | 1 | -3 | -3 | 3
SMILES | phage Ecoli inh | AddAB inh | E coli growth-1 | Tat export inh | E coli growth-2 | RecBCD conf | Ecoli viability | AddAB phage OD
CC(=O)NC(c1ccc(Cl)cc1)c1ccc2cccnc2c1O (centres undefined) | 20* | x | 0.53 | -10 | x | 12* | 16 | 18
C[n+]1c(-c2ccc(C=NNC(=O)c3ccc(C(=O)NN=Cc4ccc(-c5cn6ccccc6[n+]5C)cc4)cc3)cc2)cn2ccccc21 | 57* | x | x | 50* | x | 78* | 76* | 80*
O=C(COC(=O)Cc1c[nH]c2ccccc12)Nc1c(Cl)cccc1C(F)(F)F | 0 | 3 | 0.67 | 5 | -3 | x | x | x
Cc1cccc(C(=O)Nc2ccc(C(=O)NN=Cc3cccnc3)cc2)c1 | x | x | 0.71 | x | x | x | x | x
FC(F)Sc1ccc(NC(=S)NCc2ccccc2)cc1 | 13* | 9 | 0.57 | -2 | 6 | 7 | 9 | 7
O=C1C=C(c2ccc(-c3ccccc3)cc2)CC(c2ccc3c(c2)OCO3)C1 (centres undefined) | x | x | 0.69 | x | x | x | x | x
O=C(NN=Cc1sc(=O)[nH]c1-[n+]1ccccc1)c1ccccc1[O-] | x | x | 0.68 | x | x | x | x | x
CCc1ccc(NC(=S)Nc2ccc(S(=O)(=O)Nc3ncccn3)cc2)cc1 | 12* | 3 | 0.68 | 19 | 1 | 1 | -1 | 6
O=C(c1ccc(-c2ccccc2)c(F)c1)C1CCCN(CCCn2cccn2)C1 (centres undefined) | 99* | 3 | 0.7 | -4 | 1 | 1 | 2 | 1
CCCNC(=O)c1nc(C)c(C)nc1C(=O)Nc1cccc(Cl)c1 | 67* | -1 | 0.65 | -1 | -2 | -2 | -2 | -4
COC(=O)C1=CC(C(=O)OC)C2C3=C(C(=O)[C@@]2(C)NC(=O)c2ccccc2)C(C)C(C(=O)OC)=C(C(=O)OC)C3C1 (some centres undefined) | x | x | 0.71 | x | x | x | x | x
Oc1c(Br)cc(Br)cc1/C=N/Nc1ccc(Cl)nn1 | 0 | 0 | x | -5 | 1 | x | x | x
Cn1cc([N+](=O)[O-])c(C(=O)N/N=C/c2ccc([N+](=O)[O-])cc2)n1 | 11* | 6 | x | -2 | 1 | -1 | -1 | 0
CN1CCN(C(=O)N(c2ccccc2)c2ccccc2)CC1 | 98* | 1 | 0.7 | 7 | 0 | -3 | -2 | -1
Cn1cc(S(=O)(=O)N2CCC(C(N)=O)CC2)c(=O)n(C)c1=O | 94* | 1 | 0.72 | -2 | 1 | 0 | 1 | -2
COc1cc(-c2nnc(COC(=O)c3ccc([N+](=O)[O-])o3)o2)cc(OC)c1OC | 12* | x | x | x | x | -2 | 0 | 14
CCOc1ccc(CNc2ccc3c(c2)nc(C)n3C)cc1 | 2 | 2 | 0.69 | 7 | -1 | x | x | x
CCN(CC)S(=O)(=O)c1cc(OC)ccc1N=Nc1ccc(O)c2ncccc12 | 12* | x | x | 2 | x | 1 | 2 | 2
Cc1sc(NC(=O)C=Cc2ccco2)c(C(=O)OC(C)C)c1C | x | x | 0.72 | x | x | x | x | x
